In PubChem BioAssay one finds composite z-score and z-score data, which are given here for five compounds.

Active and inactive are the calls of the source. Unless noted, no rule for the calls is given here.

The nature of test [1]: anti-His antibody binders, primary screen, artefact control for SMM control protein annotation, biochemical, small-molecule microarray, 635 nm fluorescence (AID 1128).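 Also: score merges feature fluorescence with signal-to-noise for each printed compound spot.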 The settings on record: anti-His Alexa647 antibody binding, higher = more signal.
Test [2] concerns Human papillomavirus type 1a E7 protein (residues 1-88). The experiment in a line: HPV1a E7 small-molecule binders, primary screen, biochemical, small-molecule microarray, residues 1-88, 635 nm (AID 1129). The settings on record: small-molecule microarray binding, fluorescence 635 nm; higher = more signal.
Test [3] deals with Focal adhesion kinase 1 (Homo sapiens) (UniProt Q05397). As to the kind of experiment: small-molecule microarray binders of FAK, primary screen, biochemical, 635/667 nm fluorescence, BSA, DTT (AID 1130).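 Also: composite of spot emission at 667 nm and signal to noise over triplicate slides.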 The settings on record: PTK2 binding, 635 nm fluorescence, higher = more signal.
Sequence of Focal adhesion kinase 1 (Homo sapiens) (Q05397 whole entry, looked up): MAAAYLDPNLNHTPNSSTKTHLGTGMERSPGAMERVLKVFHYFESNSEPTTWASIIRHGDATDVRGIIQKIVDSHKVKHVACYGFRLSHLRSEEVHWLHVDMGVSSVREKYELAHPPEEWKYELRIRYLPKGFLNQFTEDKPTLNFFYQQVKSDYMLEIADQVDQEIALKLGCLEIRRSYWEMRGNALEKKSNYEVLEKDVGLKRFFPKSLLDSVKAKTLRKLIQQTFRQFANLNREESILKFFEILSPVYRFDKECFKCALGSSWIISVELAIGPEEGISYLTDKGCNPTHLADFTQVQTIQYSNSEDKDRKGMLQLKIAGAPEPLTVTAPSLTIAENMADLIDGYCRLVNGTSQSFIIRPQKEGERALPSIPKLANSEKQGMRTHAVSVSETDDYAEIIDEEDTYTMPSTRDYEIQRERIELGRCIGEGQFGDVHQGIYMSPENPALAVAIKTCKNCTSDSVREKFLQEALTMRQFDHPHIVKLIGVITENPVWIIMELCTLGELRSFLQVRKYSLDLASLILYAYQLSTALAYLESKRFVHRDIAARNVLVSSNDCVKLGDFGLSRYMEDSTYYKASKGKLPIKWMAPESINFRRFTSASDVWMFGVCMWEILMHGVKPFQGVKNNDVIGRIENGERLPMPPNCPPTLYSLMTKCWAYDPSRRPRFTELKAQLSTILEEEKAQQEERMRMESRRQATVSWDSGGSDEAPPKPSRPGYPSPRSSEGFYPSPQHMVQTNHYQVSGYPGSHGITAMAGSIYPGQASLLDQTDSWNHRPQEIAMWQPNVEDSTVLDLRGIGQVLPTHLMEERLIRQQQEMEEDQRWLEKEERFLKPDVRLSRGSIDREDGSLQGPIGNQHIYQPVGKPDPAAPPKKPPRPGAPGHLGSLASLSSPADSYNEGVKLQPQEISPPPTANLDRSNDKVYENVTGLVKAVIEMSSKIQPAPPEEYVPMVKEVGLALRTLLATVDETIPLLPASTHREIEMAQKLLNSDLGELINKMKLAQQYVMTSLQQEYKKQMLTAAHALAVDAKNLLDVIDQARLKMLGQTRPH
Test [4] deals with Fibrinogen (Alexa647-labelled). The experiment in a line: fibrinogen binders on compound microarrays, profiling panel, artefact control for SMM control-protein annotation, biochemical, small-molecule microarray, 635/667 nm fluorescence (AID 1131).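 Also: z-score merges 667 nm fluorescence with per-spot signal-to-noise over triplicate slides.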 The settings on record: fibrinogen-A647 binding fluorescence, higher = more signal.
The target of test [5] is Follistatin (Homo sapiens) (UniProt P19883). As to the kind of experiment: follistatin binders on small-molecule microarrays, primary screen, biochemical, small-molecule microarray, 635/667 nm fluorescence (AID 1132). The settings on record: FST binding, 635 nm fluorescence, higher = more signal.
Sequence of Follistatin (Homo sapiens) (P19883 whole entry, looked up): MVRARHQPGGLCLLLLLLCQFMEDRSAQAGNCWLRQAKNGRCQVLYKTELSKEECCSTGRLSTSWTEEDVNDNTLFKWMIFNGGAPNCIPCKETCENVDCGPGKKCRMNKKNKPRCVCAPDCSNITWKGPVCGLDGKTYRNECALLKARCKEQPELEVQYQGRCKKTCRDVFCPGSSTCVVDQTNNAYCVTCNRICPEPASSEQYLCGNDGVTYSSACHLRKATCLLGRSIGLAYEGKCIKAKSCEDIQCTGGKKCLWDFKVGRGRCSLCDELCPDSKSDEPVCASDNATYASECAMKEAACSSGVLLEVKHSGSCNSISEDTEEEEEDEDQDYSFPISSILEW
The target in test [6] is Fibroblast growth factor 2 (Homo sapiens) (UniProt P09038). As to the kind of experiment: FGF2 binders on small-molecule microarrays, primary screen, biochemical, small-molecule microarray, 635/667 nm fluorescence (AID 1133). The settings on record: small-molecule microarray binding, FGF2, fluorescence 635/667; higher = more signal.
Sequence of Fibroblast growth factor 2 (Homo sapiens) (P09038 whole entry, looked up): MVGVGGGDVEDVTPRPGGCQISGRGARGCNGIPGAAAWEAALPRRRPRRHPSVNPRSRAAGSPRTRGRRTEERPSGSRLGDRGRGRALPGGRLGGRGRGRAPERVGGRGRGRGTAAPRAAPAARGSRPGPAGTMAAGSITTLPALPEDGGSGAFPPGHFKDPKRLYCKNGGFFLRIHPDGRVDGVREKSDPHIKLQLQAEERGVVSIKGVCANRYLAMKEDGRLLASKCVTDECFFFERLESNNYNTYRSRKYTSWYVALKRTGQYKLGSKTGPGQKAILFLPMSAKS
The nature of test [7]: mitochondrial membrane potential change in A549 cells, profiling panel, cell-based, JC-1 fluorescence, basal, 24 h, 100 nL (AID 1138).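 Also: A549 lung adenocarcinoma cells under basal conditions with no added stimulus; test concentration not given here.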 The settings on record: higher = more signal.
Another test concerns Lefty1. The experiment in a line: Lefty1 binders on small-molecule microarrays, primary screen, biochemical, small-molecule microarray, 635/667 nm fluorescence (AID 1139). The settings on record: small-molecule microarray binding, fluorescence 635/667; higher = more signal.
Test [8] relates to wheat germ agglutinin (Triticum aestivum), Alexa647-labelled. The experiment in a line: wheat germ agglutinin binders on compound microarrays, profiling panel, artefact control for SMM control-protein annotation, biochemical, small-molecule microarray, 635/667 nm fluorescence (AID 1140).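 Also: score merges 667 nm feature emission with signal to noise over triplicate slides.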 The settings on record: WGA-A647 binding, 635 nm fluorescence, higher = more signal.
The target in test [9] is Luciferin 4-monooxygenase (Photinus pyralis) (UniProt P08659). As to the kind of experiment: firefly luciferase enzyme inhibitors, primary screen, biochemical, luminescence, purified enzyme, 2006 set (AID 1141).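 Also: cell-free assay with purified firefly luciferase at 100 ng per well in PBS; test concentration not given here.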 The settings on record: SteadyGlo luminescence, 30 min, higher = more signal, called active from +8 up or from −8 down.
Sequence of Luciferin 4-monooxygenase (Photinus pyralis) (P08659 whole entry, looked up): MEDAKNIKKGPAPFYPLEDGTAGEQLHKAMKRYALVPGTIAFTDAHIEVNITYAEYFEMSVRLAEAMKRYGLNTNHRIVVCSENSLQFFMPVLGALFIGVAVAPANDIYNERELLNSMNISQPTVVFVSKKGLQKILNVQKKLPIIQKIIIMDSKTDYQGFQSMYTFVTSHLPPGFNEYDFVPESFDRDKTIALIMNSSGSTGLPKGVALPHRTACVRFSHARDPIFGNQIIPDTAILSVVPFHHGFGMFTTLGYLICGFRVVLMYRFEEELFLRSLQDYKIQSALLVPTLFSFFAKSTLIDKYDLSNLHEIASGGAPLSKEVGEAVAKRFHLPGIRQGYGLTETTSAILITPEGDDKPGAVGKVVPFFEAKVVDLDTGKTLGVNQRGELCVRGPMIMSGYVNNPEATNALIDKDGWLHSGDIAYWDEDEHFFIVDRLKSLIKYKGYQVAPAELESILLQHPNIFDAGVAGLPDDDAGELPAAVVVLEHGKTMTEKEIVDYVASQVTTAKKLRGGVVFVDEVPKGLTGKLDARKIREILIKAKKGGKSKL
In test [10] the test system is Wnt5a (protein binding on small-molecule microarray). The experiment in a line: Wnt5a binders on small-molecule microarray, primary screen, biophysical, 635/667 nm fluorescence (AID 1142).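 Also: fluorescence read at 667 nm with signal to noise per printed feature.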 The settings on record: 635 nm fluorescence, higher = more signal.
A short description of test [11]: cell viability in Huh7 cells, primary screen, cytotoxicity control for HCV replication inhibitor project, CellTiter-Glo luminescence, basal, 48 h (AID 1143).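 Also: Huh7 hepatoma cells carrying a hepatitis C replication reporter with no stimulus; test concentration not given here.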 The settings on record: Huh7 HCV replicon, higher = more signal, called active from +8 up or from −8 down. On the technique in general: ATP-based viability assays read luminescence as a measure of living cells.

Test [12] in a line: P. aeruginosa biofilm formation inhibitors, primary screen, PAO1 strain, BacTiter-Glo luminescence, LB-PBS (AID 1144). The settings on record: 12 h, higher = more signal.
Test [13] is described as follows: CREB reporter modulators without forskolin, primary screen, cell-based, PC12, CRE-LacZ reporter, unstimulated (AID 1145). The settings on record: no forskolin, luminescence, 4.5 h, higher = more signal, called active from +8 up or from −8 down.
A short description of test [14]: CREB reporter modulators under forskolin, primary screen, cell-based, PC12, CRE-LacZ reporter, forskolin-stimulated (AID 1146).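 Also: PC12 cells with 6xCRE LacZ reporter stimulated by forskolin 10 µM; beta-galactosidase reporter signal reflecting CREB driven transcription.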 The settings on record: luminescence, 4.5 h, higher = more signal, called active from +8 up or from −8 down.
Test [15] concerns the target Streptavidin (Streptomyces avidinii) (UniProt P22629). The experiment in a line: streptavidin binders on small-molecule microarray, primary screen, artefact control for SMM compound annotation, biophysical, 635/667 nm fluorescence (AID 1147).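 Also: signal reflects streptavidin binding to arrayed compounds as a control protein.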 The settings on record: streptavidin binding, higher = more signal.
The nature of test [16]: small-molecule binders of probe aInhba, primary screen, biochemical, small-molecule microarray, 635/667 nm fluorescence (AID 1148).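 Also: score merges 667nm spot fluorescence with signal-to-noise for antibody binding to printed compounds.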 The settings on record: higher = more signal.
Test [17] deals with Torsin-1A (Homo sapiens) (UniProt O14656). The experiment in a line: torsin A binders from cell lysate, primary screen, small-molecule microarray, wild-type, 635/667 nm (AID 1149). The settings on record: COS7 hTOR1A-WT lysate, 635 nm fluorescence, higher = more signal.
Sequence of Torsin-1A (Homo sapiens) (O14656 whole entry, looked up): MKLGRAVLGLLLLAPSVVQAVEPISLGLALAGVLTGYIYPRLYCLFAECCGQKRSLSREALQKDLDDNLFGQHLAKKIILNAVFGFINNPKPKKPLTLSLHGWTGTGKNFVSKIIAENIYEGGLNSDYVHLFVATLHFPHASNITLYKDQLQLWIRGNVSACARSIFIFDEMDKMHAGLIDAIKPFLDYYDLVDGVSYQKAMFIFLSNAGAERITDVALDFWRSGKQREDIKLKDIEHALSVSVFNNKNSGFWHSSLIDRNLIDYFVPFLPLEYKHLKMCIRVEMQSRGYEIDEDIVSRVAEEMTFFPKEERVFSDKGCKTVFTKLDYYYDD
Test [18] shares this target. The experiment in a line: small-molecule binders of mutant TOR1A in lysate, primary screen, cell lysate, small-molecule microarray, COS7 lysate, 635/667 nm fluorescence (AID 1150).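 Also: score pools 667 nm emission and signal to noise measuring lysate protein binding.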 The settings on record: COS7 hTOR1A mutant lysate, 635 nm fluorescence, higher = more signal.
For test [19], the system named is Sonic hedgehog protein (Shh). The experiment in a line: small-molecule binders of Shh protein, primary screen, biochemical, small-molecule microarray, 635/667 nm fluorescence (AID 1151).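 Also: Shh protein binding to compounds spotted on small-molecule microarray slides; score combines spot fluorescence intensity with signal-to-noise across triplicate slides.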 The settings on record: small-molecule microarray binding, 635 nm fluorescence; higher = more signal.

Sequence of Streptavidin (Streptomyces avidinii) (P22629 whole entry, looked up): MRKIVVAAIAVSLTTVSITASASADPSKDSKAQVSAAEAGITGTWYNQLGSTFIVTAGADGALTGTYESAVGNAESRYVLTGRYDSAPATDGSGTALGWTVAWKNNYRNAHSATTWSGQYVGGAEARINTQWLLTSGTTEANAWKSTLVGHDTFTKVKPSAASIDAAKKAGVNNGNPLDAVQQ

As for `COC(=O)[C@@]1(Cc2ccc(OC)cc2)[C@H]2c3cc(C(=O)N4CCCC4)n(CCF)c3C[C@H]2CN1C(=O)c1ccccc1`, the composite z-score in test [1] is 2.31; in test [2], 1.17; in test [3] it was 0.896; in test [4], 1.04; in test [5] it was 0.411; in [6], -0.0251. For the same compound, the composite z-score with Lefty1 was -0.3; in test [8], 1.06; in test [10] it was 2.55; in [15], 1.5; in [16], 2.05; in the test with Torsin-1A (Homo sapiens) [17] it was -0.0089. In addition, the composite z-score was 0.619 with Torsin-1A (Homo sapiens) [18] and -0.801 in test [19]. For the same compound, the z-score is -1.32 in [7]; 1.49 (inactive) in [9]; -2.46 (inactive) in test [11]; -0.129 (inactive) in test [12]; 0.972 (inactive) in test [13]; 0.325 (inactive) in test [14].

`CC(C)N1C(=O)c2ccccc2[C@](C)(C(=O)O)[C@@H]1c1ccc(CO)cc1`: the composite z-score was 0.181 in test [1]; -1.44 in test [2]; -0.0258 in test [3]; -1.34 in [4]; -0.509 in [5]; -0.977 in test [6]. Moreover, the composite z-score with Lefty1 was -0.82; in [8], -0.36; in test [10], -0.654; in [15], -0.603; in test [16] it was -0.148; in the test with Torsin-1A (Homo sapiens) [17], -1.03. The composite z-score with Torsin-1A (Homo sapiens) [18] was -0.792; in [19] it was -1.02. Further, the z-score in test [7] was -0.359; in test [9], 0.883 (inactive); in test [11], -0.328 (inactive); in test [12] it was 0.00934 (inactive); in test [13] it was -0.206 (inactive); in test [14] it was 0.552 (inactive).

In the case of `COC(=O)[C@@]1(Cc2ccc(OC)cc2)[C@H]2c3cc(C(=O)N(C)C)n(Cc4cc(C)n(C)n4)c3C[C@H]2CN1C(=O)c1ccccc1`, the composite z-score was 1.08 in test [1]; 1.29 in test [2]; 0.405 in test [3]; -0.842 in [4]; -0.396 in test [5]; -0.233 in test [6]. Besides, the composite z-score was -0.0189 with Lefty1; 0.262 in [8]; 0.982 in [10]; 0.462 in test [15]; 0.229 in [16]; 0.638 with Torsin-1A (Homo sapiens) [17]. The composite z-score is 0.67 with Torsin-1A (Homo sapiens) [18] and -0.797 in [19]. The z-score is -1.14 in test [7]; 1.01 (inactive) in [9]; -0.753 (inactive) in test [11]; 0.329 (inactive) in [12]; 0.19 (inactive) in [13]; 2.65 (inactive) in test [14].

As for `COCCOC(=O)N1C(=O)[C@@]2(c3cc(C#CCC(C(=O)OC)C(=O)OC)ccc31)[C@H](c1ccc(OCCO)cc1)N1[C@H](c3ccccc3)[C@H](c3ccccc3)OC(=O)[C@H]1[C@@H]2C(N)=O`, the composite z-score in test [1] is 1.38; in test [2] it was 1.2; in [3], 1.16; in [4], 0.924; in test [5] it was 1.28; in test [6], 1.13. Also, the composite z-score in the test with Lefty1 turned out to be 0.484; in [8], 0.386; in test [10], 0.0271; in [15], 0.576; in test [16] it was 0.13; with Torsin-1A (Homo sapiens) [17] it was 0.337. The composite z-score was 1.01 with Torsin-1A (Homo sapiens) [18] and 0.989 in [19]. In addition, the z-score in [7] was -0.921; in test [9] it was -1.23 (inactive); in test [11], -1.29 (inactive); in [12] it was 0.719 (inactive); in [13], 0.892 (inactive); in test [14] it was 1.64 (inactive).

Turning to `C=C[C@@H](O)[C@H]1CC(c2ccccc2)=NO1`, the composite z-score in test [1] is 0.103; in test [2] it was -0.565; in test [3] it was -0.0062; in [4], -0.0611; in test [5], -0.16; in test [6], -0.121. For the same compound, the composite z-score with Lefty1 is -0.0793; in test [8], -0.288; in [10], -0.184; in [15] it was 0.174; in test [16], -0.183; in the test with Torsin-1A (Homo sapiens) [17], 0.154. The results for the composite z-score (in the test with Torsin-1A (Homo sapiens) [18]; in [19]) were 0.334 and -0.18, respectively. Moreover, the z-score was 1.12 in test [7]; -1.53 (inactive) in test [9]; 0.0011 (inactive) in test [11]; 0.15 (inactive) in [12]; 1.03 (inactive) in test [13]; 0.167 (inactive) in test [14].
